# From the OligoGym collection
# Molecular target: LYPD3
# Assay: pooled miR-30 sensor sort-seq; sequence = guide strand
# Settings: shRNA
# Also: reference of the scale not given here.
row,Sequence,sensor-assay potency score (higher = more potent)
1,TTCACTGTCTTCATCTTGTTCG,0.494
2,TGCACTCTCATTACCTGCCGGG,-0.389
3,TCTGCTTTCTGCACGCAGCTGT,0.703
4,TTCATCCTGGACACAGCCCCGG,-0.847
5,TCTTGTTCGGGGAGCATCCGTC,-0.769
6,TAGAAGTGGTGACAGATGTGGT,-0.342
7,TTGTAGACATGATCGCTGGCGT,-0.346
8,TTGCCGTCGAAGCAGCCCTTGT,-1.63
9,TCATCTGCTTTCTGCACGCAGC,-1.43

# Molecular target: LYZL6
# Assay: as above
# Settings: shRNA
row,Sequence,sensor-assay potency score (higher = more potent)
1,TTTAGGGCAAGAAAGCTGCTGA,-0.16
2,TTTGATATGTTGAACTTGCTTT,0.0932
3,CAGATCTTGACAGTCTACGTGG,-1.04
4,ATAATCGTTGCACCAGTAGTGG,-0.825
5,TTGATATGTTGAACTTGCTTTC,-0.485
6,TAATCGTTGCACCAGTAGTGGC,-1.43
7,ATCTTTGATATGTTGAACTTGC,-0.0692
8,TCAGCAGATCTTGACAGTCTAC,-0.859
9,TTGCTTTCCACAAAAGCCAGGC,-0.197
10,TATGTTGAACTTGCTTTCCACA,-1.04
11,AACAGTGCAACCTCCATTCTAC,-0.122
12,TATCTTTGATATGTTGAACTTG,-0.231

# Molecular target: LZTR1
# Assay: as above
# Settings: shRNA
row,Sequence,sensor-assay potency score (higher = more potent)
1,TCATTGAGCATGGTCTTCCCAT,-0.632
2,TATTTGATCTTGTCGGTGTAGA,0.13
3,TAACAGGAGAACTGGAACCTGT,-1.05
4,TTGGAGACCTTGGTGAACTGGT,0.248
5,TTTCACATCGAACCGCAGGAGG,-1.16
6,TAGGGTAACAGGAGAACTGGAA,0.345
7,TTCATCTCCAGGTTCTGCTTGC,0.0647
8,TTAGGGTAACAGGAGAACTGGA,-0.956
9,TATGATGTCCAGCAGCAGCTGC,-0.965
10,TACTCGACACTGTCCGAGCAGC,-1.08
11,AATACAAACATCTTGTCCCGGC,-0.355

# Molecular target: MACROD1
# Assay: as above
# Settings: shRNA
row,Sequence,sensor-assay potency score (higher = more potent)
1,TGCTTGTCCTTTTTATACCTGG,-0.621
2,TTGAGCTGCTTGTCCTTTTTAT,-0.992
3,TCATTGAGCTGCTTGTCCTTTT,-0.672
4,TTCGCCTCCTTCCAGTCGGTGG,-1.48
5,TTTCTCATTGAGCTGCTTGTCC,-0.192
6,AACACGCAGATGATCAGCCGGT,-0.183
7,AAGGATTTCGCCTCCTTCCAGT,-0.552
8,TTCAGCCTGACAAAGTCCTTGC,0.08
